Key:
Test in all cases: log2 ratio of Biotin-Ahx-Ub-VS probe labelling (fragment/DMSO); higher = less target engagement (more negative = stronger competition), active = hit call of the paper (q ≤ 0.05, log2 ratio ≤ -1)
Settings in all cases: compound concentration: 200 uM; treatment time: 3 h
USP19 = target: T1, USP19 (UniProt O94966)
T1 sequence (whole entry): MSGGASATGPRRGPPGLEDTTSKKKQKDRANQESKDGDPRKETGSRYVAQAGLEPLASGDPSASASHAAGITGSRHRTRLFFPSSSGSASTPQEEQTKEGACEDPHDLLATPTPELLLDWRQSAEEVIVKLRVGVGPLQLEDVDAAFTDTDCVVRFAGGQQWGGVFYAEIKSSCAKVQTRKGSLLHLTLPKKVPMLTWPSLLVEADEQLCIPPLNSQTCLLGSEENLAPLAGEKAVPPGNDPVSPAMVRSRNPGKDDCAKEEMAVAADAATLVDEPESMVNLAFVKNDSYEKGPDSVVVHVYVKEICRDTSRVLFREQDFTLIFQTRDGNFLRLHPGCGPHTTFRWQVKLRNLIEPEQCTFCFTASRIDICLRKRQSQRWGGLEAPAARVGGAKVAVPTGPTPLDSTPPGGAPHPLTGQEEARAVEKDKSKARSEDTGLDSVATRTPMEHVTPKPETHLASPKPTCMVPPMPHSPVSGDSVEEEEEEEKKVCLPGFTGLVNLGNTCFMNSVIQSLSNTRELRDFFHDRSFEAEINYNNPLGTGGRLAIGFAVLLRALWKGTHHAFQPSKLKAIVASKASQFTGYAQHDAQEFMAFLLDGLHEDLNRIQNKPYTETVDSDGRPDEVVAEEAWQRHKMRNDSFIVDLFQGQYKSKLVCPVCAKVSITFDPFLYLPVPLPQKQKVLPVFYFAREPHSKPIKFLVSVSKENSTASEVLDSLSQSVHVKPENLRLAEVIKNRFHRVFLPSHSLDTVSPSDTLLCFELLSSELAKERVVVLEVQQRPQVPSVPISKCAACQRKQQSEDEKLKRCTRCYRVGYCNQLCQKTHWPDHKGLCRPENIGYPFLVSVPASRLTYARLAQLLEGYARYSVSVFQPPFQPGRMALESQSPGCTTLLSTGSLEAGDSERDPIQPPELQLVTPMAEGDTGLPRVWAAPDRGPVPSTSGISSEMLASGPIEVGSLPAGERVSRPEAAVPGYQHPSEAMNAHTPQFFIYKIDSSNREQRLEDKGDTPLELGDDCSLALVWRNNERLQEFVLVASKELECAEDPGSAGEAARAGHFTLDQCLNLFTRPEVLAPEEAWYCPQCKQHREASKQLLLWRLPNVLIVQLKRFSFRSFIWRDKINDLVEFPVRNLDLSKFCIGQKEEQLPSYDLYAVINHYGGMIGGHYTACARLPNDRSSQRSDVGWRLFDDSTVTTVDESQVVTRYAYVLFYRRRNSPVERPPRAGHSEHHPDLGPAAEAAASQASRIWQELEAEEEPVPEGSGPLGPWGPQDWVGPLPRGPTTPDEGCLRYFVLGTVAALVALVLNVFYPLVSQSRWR
Outline: (§1)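 HEK293T lysate in Tris/CHAPS/IGEPAL buffer with protease inhibitors (495 µg per sample) was given fragment at 200 µM or vehicle for 3 h, in triplicate. It then received Biotin-Ahx-Ub-VS at 0.5 µM final for 1 h. Labelled DUBs were NeutrAvidin-enriched, digested with LysC and trypsin, and run by diaPASEF LC-MS/MS. Values are average log2 fragment/vehicle ratios by unpaired t-test on global-median-normalised Spectronaut quantities of proteins with ≥2 unique peptides.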

USP22 = target: T2, USP22 (UniProt Q9UPT9)
T2 sequence (whole entry): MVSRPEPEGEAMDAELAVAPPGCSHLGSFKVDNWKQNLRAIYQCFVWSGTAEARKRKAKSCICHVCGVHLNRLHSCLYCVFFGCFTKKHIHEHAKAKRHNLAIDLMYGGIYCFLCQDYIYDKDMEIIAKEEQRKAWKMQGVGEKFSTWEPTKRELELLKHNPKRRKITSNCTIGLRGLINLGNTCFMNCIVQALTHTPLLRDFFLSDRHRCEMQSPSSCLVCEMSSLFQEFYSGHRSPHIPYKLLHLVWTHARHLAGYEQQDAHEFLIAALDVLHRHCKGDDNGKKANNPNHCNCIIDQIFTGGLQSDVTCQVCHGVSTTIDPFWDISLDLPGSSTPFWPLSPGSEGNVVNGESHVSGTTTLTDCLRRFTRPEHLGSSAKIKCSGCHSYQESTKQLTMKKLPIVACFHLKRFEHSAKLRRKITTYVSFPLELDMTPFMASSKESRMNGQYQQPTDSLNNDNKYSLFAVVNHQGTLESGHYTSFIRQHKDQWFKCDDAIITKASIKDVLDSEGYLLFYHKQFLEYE
Outline: as §1

USP24 = USP24 (UniProt Q9UPU5)
Sequence of USP24 (Q9UPU5 whole entry): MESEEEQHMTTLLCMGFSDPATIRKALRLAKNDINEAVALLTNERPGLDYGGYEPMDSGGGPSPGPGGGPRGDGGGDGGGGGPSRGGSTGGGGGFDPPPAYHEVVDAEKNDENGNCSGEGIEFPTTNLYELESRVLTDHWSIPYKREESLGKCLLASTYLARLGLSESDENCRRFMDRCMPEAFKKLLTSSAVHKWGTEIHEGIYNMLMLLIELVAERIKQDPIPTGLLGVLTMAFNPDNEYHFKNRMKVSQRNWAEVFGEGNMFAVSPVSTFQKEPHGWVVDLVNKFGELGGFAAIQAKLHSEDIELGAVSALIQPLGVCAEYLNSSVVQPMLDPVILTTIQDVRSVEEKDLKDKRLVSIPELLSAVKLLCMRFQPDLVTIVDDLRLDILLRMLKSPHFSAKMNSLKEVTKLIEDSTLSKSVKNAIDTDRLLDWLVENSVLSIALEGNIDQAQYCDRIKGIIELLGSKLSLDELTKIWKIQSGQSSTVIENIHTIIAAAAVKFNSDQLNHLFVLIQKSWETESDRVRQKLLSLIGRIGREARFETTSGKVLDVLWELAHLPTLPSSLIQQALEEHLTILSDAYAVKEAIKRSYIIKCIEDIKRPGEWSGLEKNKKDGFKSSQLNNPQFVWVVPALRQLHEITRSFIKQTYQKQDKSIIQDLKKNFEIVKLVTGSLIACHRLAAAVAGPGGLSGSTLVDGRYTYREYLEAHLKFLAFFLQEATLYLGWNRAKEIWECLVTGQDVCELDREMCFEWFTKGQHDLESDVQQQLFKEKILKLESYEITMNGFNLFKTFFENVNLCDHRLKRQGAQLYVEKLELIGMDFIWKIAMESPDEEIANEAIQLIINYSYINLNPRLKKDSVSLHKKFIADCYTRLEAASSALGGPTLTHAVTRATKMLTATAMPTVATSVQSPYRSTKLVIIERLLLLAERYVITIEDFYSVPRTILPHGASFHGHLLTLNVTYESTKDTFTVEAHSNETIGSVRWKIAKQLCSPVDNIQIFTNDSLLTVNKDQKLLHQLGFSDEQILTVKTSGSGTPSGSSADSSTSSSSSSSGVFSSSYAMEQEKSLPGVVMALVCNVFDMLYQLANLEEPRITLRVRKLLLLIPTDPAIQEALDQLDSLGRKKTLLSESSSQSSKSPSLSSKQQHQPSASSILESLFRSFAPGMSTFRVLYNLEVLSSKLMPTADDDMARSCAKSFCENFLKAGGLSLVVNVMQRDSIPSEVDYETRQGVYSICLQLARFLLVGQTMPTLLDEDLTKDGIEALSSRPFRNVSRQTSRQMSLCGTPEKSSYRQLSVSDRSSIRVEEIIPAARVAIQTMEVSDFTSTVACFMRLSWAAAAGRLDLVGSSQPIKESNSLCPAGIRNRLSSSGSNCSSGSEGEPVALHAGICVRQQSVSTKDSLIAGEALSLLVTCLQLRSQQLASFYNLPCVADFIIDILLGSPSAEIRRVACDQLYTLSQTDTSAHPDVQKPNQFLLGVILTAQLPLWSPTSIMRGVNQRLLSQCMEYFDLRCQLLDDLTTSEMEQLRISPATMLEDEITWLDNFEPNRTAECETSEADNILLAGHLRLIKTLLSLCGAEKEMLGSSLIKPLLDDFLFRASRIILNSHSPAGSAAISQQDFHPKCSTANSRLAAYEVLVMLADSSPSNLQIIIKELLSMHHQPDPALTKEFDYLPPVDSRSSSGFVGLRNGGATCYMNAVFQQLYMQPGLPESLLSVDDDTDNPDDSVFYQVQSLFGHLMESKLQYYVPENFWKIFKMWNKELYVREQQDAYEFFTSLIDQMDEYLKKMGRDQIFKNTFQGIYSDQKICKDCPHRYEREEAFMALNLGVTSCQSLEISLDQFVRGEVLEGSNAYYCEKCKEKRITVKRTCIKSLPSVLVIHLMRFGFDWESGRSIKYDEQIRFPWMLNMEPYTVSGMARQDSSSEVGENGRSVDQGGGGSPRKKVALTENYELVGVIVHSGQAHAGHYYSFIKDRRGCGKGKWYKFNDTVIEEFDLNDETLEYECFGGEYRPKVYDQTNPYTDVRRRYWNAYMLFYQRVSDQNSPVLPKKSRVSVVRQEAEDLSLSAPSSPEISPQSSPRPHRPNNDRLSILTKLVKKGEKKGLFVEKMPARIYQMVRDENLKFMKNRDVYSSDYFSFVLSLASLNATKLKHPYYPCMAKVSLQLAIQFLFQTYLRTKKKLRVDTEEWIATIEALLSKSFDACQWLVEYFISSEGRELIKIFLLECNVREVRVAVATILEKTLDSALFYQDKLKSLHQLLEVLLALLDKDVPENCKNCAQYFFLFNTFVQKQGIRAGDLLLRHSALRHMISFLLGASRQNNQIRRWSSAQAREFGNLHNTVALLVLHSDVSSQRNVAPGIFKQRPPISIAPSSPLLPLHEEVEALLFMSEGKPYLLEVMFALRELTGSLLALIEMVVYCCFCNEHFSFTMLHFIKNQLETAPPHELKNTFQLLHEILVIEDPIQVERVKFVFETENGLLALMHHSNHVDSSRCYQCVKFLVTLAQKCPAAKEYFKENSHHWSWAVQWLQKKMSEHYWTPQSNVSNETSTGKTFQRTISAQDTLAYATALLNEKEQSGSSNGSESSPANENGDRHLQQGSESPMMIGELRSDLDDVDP
Outline: as §1

USP25 = target: T3, USP25 (UniProt Q9UHP3)
T3 sequence (whole entry): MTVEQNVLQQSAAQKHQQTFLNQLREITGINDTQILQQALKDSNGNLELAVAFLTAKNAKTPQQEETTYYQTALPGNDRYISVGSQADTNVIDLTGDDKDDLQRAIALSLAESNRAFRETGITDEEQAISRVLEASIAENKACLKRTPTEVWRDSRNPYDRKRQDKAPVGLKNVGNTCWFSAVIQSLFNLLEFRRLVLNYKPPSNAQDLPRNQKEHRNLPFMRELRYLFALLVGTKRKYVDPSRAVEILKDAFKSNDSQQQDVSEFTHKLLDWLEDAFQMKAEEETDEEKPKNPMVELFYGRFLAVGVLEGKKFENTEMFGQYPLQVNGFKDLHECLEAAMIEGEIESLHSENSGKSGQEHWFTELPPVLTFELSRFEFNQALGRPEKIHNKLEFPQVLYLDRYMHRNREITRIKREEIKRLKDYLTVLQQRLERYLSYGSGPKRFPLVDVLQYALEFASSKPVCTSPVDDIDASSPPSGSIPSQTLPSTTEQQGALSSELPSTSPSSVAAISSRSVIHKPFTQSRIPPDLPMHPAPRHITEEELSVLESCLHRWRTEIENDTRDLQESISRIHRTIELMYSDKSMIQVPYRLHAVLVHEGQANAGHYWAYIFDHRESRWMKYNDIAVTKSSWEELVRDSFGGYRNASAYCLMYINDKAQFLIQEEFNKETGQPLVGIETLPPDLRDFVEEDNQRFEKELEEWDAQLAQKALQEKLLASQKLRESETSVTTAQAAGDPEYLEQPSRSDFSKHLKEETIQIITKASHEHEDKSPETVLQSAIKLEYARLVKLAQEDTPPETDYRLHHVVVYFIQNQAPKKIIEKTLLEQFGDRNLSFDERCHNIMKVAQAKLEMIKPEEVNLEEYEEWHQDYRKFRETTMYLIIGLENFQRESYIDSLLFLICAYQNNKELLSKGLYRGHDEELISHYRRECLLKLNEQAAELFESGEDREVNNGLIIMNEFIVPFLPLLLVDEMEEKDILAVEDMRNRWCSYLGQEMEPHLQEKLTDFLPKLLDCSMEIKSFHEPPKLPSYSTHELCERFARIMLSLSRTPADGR
Outline: as §1

USP28 = target: T4, USP28 (UniProt Q96RU2)
T4 sequence (whole entry): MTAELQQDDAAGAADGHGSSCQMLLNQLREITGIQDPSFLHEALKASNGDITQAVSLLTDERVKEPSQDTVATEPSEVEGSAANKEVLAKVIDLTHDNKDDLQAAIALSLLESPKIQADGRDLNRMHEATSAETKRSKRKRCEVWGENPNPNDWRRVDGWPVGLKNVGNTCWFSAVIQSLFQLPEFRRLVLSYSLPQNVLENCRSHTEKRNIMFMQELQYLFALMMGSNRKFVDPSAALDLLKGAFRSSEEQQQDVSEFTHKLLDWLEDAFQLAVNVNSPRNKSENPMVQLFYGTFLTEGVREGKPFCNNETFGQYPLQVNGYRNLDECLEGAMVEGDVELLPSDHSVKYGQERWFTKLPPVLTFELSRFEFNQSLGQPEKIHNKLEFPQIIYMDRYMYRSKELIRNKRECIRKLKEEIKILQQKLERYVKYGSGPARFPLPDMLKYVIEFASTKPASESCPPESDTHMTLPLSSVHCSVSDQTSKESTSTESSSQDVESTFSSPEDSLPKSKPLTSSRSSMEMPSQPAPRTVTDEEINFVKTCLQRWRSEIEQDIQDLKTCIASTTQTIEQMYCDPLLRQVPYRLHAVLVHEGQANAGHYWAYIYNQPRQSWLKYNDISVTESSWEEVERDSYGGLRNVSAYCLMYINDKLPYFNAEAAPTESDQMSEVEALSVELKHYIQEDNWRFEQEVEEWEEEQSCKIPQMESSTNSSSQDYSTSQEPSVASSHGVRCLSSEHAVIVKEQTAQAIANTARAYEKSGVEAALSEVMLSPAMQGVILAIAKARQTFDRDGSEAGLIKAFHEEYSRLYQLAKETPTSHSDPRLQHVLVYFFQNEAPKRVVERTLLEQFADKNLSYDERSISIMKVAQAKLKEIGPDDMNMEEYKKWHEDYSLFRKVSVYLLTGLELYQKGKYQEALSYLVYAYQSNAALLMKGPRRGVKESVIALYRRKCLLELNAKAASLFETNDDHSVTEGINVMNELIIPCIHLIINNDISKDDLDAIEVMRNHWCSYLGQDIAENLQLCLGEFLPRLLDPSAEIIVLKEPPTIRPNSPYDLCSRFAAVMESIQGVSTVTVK
Outline: as §1

Measured: log2 ratio of Biotin-Ahx-Ub-VS probe labelling

O=C(CCl)NCCc1ccc2c(c1)OCCO2
inactive: USP19 -0.254 | USP22 0.0144 | USP24 -0.665 | USP25 -0.794 | USP28 -0.745
